Targets with a hit are over-represented here; the source holds about 8,800 in all. About 0.5% of all pairs of compound and target were hits. A number with no mark means an inactive call.
Tests used:
Experiment in all cases: log2 fold change, soluble protein after heating vs DMSO (PISA); higher = thermal stabilisation; K562 lysate, 10 uM; active = over 0.2 and 3.5 SD of the protein, either way, in both replicates (recomputed)
[1] = compound: C1=CC=C(C=C1)[C@H](COC2=CC3=C(C=C2)NC(=O)N3)NC(=O)C4=CC=CN(C4=O)CC5=CC(=C(C=C5)F)F
Method in brief: (§1)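 Log-two fold change in thermal stability relative to solvent controls is reported from duplicates. For each sample, crude K562 extract from dounce-homogenised pellets in PBS pH 7.4 with 1 mM MgCl2, at 1 mg/mL protein, was treated with 10 μM compound for 30 min. Aliquots heated for 3 min across 48°C-58°C were pooled, brought to 0.5% NP-40 at 4°C and cleared at 21,000xg for 90 min. The supernatant was quantified by TMTpro 16plex LC-MS/MS with channel sums equalised.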

[2] = compound: CC1=C(SC2=C1C(=N[C@H](C3=NN=C(N32)C)CC(=O)N)C4=CC=C(C=C4)Cl)C
Method in brief: as §1

[3] = compound: Cc1sc2c(c1C)C(c1ccc(Cl)cc1)=N[C@@H](CC(=O)OC(C)(C)C)c1nnc(C)n1-2
Method in brief: as §1

[4] = compound: c1ccc([C@@H]2C[C@H]2NC2CCNCC2)cc1
Method in brief: as §1

[5] = compound: CC1=C2C(=CC=C1)N=C(N(C2=O)C3=CC=CC=C3C)CN4C=NC5=C(N=CN=C54)N
Method in brief: as §1

Sequence of UniProt Q6P4H8 (Q6P4H8 whole entry, looked up): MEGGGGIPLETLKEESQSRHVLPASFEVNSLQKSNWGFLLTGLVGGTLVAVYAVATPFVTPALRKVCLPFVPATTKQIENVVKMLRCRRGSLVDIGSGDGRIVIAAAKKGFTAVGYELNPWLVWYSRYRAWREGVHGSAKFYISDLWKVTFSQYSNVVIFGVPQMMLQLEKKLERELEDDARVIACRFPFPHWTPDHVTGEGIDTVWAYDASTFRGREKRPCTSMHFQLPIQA
Sequence of UniProt Q8IYX8 (Q8IYX8 whole entry, looked up): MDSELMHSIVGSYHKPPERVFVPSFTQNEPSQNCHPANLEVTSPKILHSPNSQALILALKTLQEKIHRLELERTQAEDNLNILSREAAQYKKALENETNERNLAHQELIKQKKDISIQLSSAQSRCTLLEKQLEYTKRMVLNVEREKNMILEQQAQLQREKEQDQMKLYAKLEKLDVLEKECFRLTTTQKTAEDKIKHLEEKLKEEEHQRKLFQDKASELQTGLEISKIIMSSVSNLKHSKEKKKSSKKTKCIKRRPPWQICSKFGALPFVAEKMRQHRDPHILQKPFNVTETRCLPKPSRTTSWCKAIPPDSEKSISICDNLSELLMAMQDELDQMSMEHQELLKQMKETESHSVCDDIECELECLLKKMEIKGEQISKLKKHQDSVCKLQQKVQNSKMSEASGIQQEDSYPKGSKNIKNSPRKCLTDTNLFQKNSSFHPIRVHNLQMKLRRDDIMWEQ
Sequence of UniProt Q8NDD1 (Q8NDD1 whole entry, looked up): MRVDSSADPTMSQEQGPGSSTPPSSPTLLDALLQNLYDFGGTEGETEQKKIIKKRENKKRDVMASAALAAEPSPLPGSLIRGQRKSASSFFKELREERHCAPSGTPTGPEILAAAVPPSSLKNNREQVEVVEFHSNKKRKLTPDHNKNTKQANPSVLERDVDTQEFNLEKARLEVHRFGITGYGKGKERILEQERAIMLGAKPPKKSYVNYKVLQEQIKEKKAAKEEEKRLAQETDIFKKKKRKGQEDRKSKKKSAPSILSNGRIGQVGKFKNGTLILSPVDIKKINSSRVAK
Sequence of UniProt O76039 (O76039 whole entry, looked up): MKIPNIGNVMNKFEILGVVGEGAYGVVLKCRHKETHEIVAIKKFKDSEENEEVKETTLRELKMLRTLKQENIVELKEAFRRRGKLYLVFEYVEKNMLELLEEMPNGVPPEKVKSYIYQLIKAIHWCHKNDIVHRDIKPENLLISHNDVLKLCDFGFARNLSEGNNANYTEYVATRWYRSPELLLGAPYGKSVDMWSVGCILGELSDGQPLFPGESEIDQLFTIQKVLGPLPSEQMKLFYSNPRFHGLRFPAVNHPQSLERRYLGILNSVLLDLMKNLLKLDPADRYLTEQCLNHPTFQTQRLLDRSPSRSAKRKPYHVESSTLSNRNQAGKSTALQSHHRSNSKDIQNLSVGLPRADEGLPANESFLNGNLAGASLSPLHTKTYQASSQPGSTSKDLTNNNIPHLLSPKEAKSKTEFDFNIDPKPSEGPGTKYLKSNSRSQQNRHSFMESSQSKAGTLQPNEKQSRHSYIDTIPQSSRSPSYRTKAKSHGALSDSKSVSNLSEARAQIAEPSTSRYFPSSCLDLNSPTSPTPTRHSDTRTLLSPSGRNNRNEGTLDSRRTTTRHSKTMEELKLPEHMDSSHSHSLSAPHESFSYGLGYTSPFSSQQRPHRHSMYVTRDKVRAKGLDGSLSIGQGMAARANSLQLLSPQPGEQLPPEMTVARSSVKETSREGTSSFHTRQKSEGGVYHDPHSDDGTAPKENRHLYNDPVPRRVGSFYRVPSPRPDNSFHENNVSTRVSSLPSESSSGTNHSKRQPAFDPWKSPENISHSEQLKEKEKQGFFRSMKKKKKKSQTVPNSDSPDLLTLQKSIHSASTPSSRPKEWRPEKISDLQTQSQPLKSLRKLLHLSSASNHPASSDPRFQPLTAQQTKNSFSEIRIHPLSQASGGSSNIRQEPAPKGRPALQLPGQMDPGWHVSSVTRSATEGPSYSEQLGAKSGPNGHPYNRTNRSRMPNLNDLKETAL
Sequence of UniProt Q7Z4R8 (Q7Z4R8 whole entry, looked up): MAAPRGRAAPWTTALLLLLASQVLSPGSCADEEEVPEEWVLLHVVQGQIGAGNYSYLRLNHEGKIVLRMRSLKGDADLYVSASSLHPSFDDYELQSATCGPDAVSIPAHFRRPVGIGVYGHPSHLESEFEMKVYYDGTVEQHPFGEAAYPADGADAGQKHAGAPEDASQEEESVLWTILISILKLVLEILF
Sequence of UniProt Q9NZM4 (Q9NZM4 whole entry, looked up): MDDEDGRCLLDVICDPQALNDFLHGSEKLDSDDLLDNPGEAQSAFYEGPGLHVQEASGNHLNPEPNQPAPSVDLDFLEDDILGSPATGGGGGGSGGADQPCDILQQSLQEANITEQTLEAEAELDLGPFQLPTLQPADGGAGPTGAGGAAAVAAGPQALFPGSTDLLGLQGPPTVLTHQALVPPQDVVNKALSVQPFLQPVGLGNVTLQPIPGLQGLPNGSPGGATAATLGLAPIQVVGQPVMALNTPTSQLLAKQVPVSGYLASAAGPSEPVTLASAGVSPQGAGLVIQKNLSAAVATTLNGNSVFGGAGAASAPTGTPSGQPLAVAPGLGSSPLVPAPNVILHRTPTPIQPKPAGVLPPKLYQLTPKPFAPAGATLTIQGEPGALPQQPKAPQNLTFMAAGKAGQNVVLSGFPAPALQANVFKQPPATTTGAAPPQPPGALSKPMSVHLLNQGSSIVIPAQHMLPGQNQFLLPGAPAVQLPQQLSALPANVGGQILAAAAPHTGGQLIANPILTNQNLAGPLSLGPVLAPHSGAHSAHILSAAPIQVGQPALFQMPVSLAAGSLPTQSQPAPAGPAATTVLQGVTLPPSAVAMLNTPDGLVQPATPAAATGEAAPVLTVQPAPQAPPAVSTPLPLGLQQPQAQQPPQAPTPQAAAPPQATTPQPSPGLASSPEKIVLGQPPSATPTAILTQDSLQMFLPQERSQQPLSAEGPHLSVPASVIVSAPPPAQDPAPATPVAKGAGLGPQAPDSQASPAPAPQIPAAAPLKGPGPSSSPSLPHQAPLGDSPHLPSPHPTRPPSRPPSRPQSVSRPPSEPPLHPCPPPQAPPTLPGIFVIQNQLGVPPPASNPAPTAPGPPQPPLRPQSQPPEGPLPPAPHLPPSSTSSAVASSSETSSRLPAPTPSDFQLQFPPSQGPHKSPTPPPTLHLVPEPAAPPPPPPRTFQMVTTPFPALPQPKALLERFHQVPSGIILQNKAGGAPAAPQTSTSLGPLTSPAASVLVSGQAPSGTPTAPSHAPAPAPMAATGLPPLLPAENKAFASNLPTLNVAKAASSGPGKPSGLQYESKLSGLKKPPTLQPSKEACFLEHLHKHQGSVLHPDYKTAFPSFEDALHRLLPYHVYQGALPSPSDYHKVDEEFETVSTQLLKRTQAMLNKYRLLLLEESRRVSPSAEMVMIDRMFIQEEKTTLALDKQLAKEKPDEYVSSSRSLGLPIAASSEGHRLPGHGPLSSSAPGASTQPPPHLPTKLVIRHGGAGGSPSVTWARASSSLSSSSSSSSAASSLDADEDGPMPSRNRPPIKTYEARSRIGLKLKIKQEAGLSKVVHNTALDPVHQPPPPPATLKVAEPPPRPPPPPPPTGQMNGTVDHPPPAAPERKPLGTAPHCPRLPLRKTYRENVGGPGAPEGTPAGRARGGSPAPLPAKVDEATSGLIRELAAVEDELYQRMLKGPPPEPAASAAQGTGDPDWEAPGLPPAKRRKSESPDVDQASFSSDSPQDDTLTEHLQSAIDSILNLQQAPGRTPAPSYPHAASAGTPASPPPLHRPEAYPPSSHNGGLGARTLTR
Sequence of UniProt Q5U623 (Q5U623 whole entry, looked up): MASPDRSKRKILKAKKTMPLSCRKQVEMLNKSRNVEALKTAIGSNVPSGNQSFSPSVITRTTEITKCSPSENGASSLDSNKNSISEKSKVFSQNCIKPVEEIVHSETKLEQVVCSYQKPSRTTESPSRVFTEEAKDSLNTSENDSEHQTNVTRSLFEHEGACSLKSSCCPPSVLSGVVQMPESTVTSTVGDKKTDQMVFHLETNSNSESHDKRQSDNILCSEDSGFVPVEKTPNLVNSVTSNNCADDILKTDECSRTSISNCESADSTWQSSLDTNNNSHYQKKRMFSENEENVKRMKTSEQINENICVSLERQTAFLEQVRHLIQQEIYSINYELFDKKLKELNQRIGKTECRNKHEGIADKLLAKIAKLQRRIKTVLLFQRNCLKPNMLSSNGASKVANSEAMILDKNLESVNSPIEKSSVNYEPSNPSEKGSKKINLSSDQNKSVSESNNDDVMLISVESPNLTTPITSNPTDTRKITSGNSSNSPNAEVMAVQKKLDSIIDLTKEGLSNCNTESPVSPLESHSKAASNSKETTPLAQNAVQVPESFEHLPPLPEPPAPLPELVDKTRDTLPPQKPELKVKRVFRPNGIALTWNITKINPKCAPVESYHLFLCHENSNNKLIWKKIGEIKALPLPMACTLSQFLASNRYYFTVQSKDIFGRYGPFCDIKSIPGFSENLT
Sequence of UniProt Q96L58 (Q96L58 whole entry, looked up): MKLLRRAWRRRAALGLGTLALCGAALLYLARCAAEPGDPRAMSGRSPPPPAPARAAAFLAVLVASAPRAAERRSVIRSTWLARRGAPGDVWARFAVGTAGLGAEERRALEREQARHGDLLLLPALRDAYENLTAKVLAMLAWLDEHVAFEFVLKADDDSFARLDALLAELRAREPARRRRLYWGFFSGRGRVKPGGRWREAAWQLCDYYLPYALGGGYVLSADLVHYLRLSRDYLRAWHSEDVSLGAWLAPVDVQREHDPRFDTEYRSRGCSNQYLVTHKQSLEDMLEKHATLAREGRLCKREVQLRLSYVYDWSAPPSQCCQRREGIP
Sequence of UniProt Q12983 (Q12983 whole entry, looked up): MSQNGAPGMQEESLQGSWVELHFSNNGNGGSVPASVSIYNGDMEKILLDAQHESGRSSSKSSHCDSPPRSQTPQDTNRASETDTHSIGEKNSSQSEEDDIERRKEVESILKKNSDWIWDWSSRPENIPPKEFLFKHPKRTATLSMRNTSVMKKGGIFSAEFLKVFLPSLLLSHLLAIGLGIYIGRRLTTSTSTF
Sequence of UniProt A8MTT3 (A8MTT3 whole entry, looked up): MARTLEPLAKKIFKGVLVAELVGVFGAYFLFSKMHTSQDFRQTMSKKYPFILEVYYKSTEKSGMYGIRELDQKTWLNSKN

Target	log2 fold change [1]	log2 fold change [2]	log2 fold change [3]	log2 fold change [4]	log2 fold change [5]
CEP57L1 (UniProt Q8IYX8)	-0.078	0.115	0.143	0.099	–
CANX (UniProt D6RHJ3)	–	–	–	–	0.072
CEBPZOS (UniProt A8MTT3)	–	–	-0.006	0.018	-0.03
CHD4, A0A2R8Y521	–	–	-0.136	–	–
CAPNS1 (UniProt K7ES78)	–	–	-0.216	–	-0.094
BRAF, A0A2R8Y8E0	–	–	–	–	-0.13
CDK11A (UniProt Q9UQ88)	-0.046	0.025	0.091	0	–
C6orf120 (UniProt Q7Z4R8)	-0.101	-0.015	-0.131	0.137	–
ATG4D (UniProt Q86TL0)	-0.011	0.057	0.041	–	–
BUD13 (UniProt Q9BRD0)	-0.037	0.068	-0.162	0.029	–
CDKL5 (UniProt O76039)	–	–	-0.139	-0.132	0.043
BNIP3 (UniProt Q12983)	0.034	-0.053	-0.023	-0.074	–
BBS7 (UniProt Q8IWZ6)	–	–	-0.358	0.181	0.035
ATF7IP2 (UniProt Q5U623)	0.162	0.01	–	0.017	0.101
C8orf88 (UniProt P0DMB2)	0.033	0.051	0.051	-0.002	–
B3GALT6 (UniProt Q96L58)	0.055	0.041	0.269	–	–
BAHCC1 (UniProt Q9P281)	–	–	-0.187	-0.696 (active)	0.011
ATPSCKMT (UniProt Q6P4H8)	0.111	-0.006	0.023	–	–
C1orf131 isoform 5 (UniProt Q8NDD1)	–	–	-0.009	-0.108	0.096
BICRA (UniProt Q9NZM4)	-0.077	0.208	-0.122	-0.142	–

From the supplement of paper PMC10849652
